Experimental data as given in PubChem BioAssay AID2391 (Southern Research Specialized Biocontainment Screening …, 2010).
Screen size: about 310,000 compounds; about 410 (0.13%) were called active. Inconclusive results (about 2%) are left out. No rule for the calls is given here. Not all results are given here. Results with a measured potency or affinity are listed apart.

Assay: inhibition of RSV-induced cytopathic effect – HEp-2 cells, primary 10 µM value included (AID 2391)
Details: at 10 µM, stronger effect = higher value

CPE inhibition, inactive:
C(=C/c1ccnc2nc(SC/C=C/c3ccccc3)nn12)/c1ccccc1 2.09%
Cc1cccc(CCNC(=O)c2nnc(Cc3ccc(Cl)cc3)o2)c1 2.96%
CNc1cc(C(F)(F)F)nc(-c2ccccn2)n1 -0.28%
COc1cc(OC)cc(C(=O)Nc2cccc3c2CCCC3)c1 -0.47%
C=CCn1c(=O)c2c3c(sc2n2c(Nc4ccccc4)nnc12)CCCC3 13.3%
O=C1OC(CCl)CN1Cc1ccc([N+](=O)[O-])cc1 (centres undefined) 0.81%
Cc1ccc(C)c(NC(=O)CN(C)C(=O)c2ccc(S(=O)(=O)N3CCCCCC3)cc2)c1 0.63%
Cc1ccc(NCC(=O)N=Nc2c(O)[nH]c3ccc([N+](=O)[O-])cc23)cc1 2.27%
O=C(CNC(=O)c1ccco1)N=Nc1c(O)[nH]c2ccc(Br)cc12 7.48%
Cc1ccccc1NCC(=O)N=Nc1c(O)[nH]c2ccc([N+](=O)[O-])cc12 0.48%
O=C(O)c1ccccc1N=Nc1c(O)[nH]c2ccc([N+](=O)[O-])cc12 1.41%
O=C(N=Nc1c(O)[nH]c2ccc([N+](=O)[O-])cc12)c1ccccc1Cl 3.59%
O=C(CNC(=O)c1ccc(Br)cc1)N=Nc1c(O)[nH]c2ccc([N+](=O)[O-])cc12 6.52%
Clc1cnc(N/N=C/c2ccco2)c(Cl)c1 5.1%
O=C(CC1C(=O)NCCN1Cc1ccoc1)NCc1cccc(OC(F)(F)F)c1 (centres undefined) -0.85%
CC(Sc1nnc(CNC(=O)c2ccco2)n1C)C(=O)Nc1nccs1 (centres undefined) -0.02%
CCN(CC(=O)NCc1ccc(F)cc1)C(=O)COc1ccc2ccccc2c1 1.64%
COC(=O)CSc1nnc(CNC(=O)c2ccccc2F)n1-c1ccc(F)cc1 1.47%
CSc1ccc(NC(=O)N2CCC(C(=O)c3ccc(F)cc3)CC2)cc1 8.24%
COc1ccc(S(=O)(=O)N2CCN(C(=O)c3ccc4ccccc4n3)CC2)cc1 3.49%
Cc1cc(C)c(NC(=O)CSc2nnc(CNC(=O)c3ccco3)o2)c(C)c1 -0.65%
Cc1cccc(-c2oc3ccccc3c2C#CCCCCO)c1 3.25%
COc1ccccc1-c1oc2ccccc2c1C#CCCO 3.39%
COc1cc(C2NC(C(=O)O)Cc3c2[nH]c2ccccc32)cc(OC)c1OC (centres undefined) 5.99%
CCC(=O)Nc1nnc(SCC(=O)c2ccc3c(c2)Cc2ccccc2-3)s1 42.4%
CC(=O)Nc1nnc(SCC(=O)c2ccc(F)cc2)s1 1.4%
Cc1c(NC(=S)Nc2ccc(Cl)cc2)c(=O)n(-c2ccccc2)n1C 2.83%
Cc1c(Cl)cccc1NC(=S)NCCN1CCOCC1 1.32%
COc1ccc(C(=O)COc2ccc3c(C)cc(=O)oc3c2)cc1 1.42%
COc1ccc(-c2nnc3c4ccccc4c(C)nn23)cc1S(=O)(=O)N1CCN(CCO)CC1 -0.91%
Cc1nn2c(-c3ccc(S(=O)(=O)N4CCN(C)CC4)o3)nnc2c2ccccc12 -1.89%
Cc1ccc(-c2nnc3c4ccccc4c(C)nn23)cc1S(=O)(=O)N1CCN(C)CC1 0.37%
Cc1ccc(-c2nnc3c4ccccc4c(C)nn23)cc1S(=O)(=O)N1CCN(CCO)CC1 8.23%
Cc1cc(NC(=O)CCC(=O)N(Cc2ccco2)C2(C(=O)NC3CCCC3)CCCCC2C)no1 (centres undefined) 2.17%
O=C(c1ccc(F)cc1)N1C2CCC1CC(O)(c1ccc(F)cc1)C2 (centres undefined) 0.65%
COc1ccc(S(=O)(=O)N2CCCCC2)cc1C(=O)N1CCCCCC1 1.11%
CC1Cc2ccccc2N1C(=O)COC(=O)c1ccc(Br)o1 (centres undefined) -0.89%
Cc1ccc(NC(=S)N2CCC(O)CC2)c(C)c1 3.11%
Cc1cccc(C)c1NC(=O)CN(C)CC(=O)c1c(N)n(Cc2ccccc2)c(=O)n(C)c1=O 0.19%
Cc1ccc2nc(C)cc(C(=O)OCC(=O)Nc3c(C)n(C)n(-c4ccccc4)c3=O)c2c1 2.74%
Cc1c(NC(=O)COC(=O)c2cc(-c3cccc4ccccc34)nc3ccccc23)c(=O)n(-c2ccccc2)n1C 1.88%
COc1ccc(/C=N/NC(=O)Cc2ccc(Cl)cc2)cc1OC 1.07%
COc1ccc(NC2=C(NC(C)=O)C(=O)c3ccccc3C2=O)cc1 -0.06%
CN(C)c1ccc(NC2=C(Cl)C(=O)c3ccccc3C2=O)cc1 -2.87%
CCC1=NN2C(=N)/C(=C\c3cccn3-c3ccc(C)cc3C)C(=O)N=C2S1 16.1%
CCC1=NN2C(=N)/C(=C\c3cccn3-c3ccc(C)c(C)c3)C(=O)N=C2S1 15.3%
c1ccc(-n2cc(CN3CCCC3)c(-c3ccc4c(c3)OCO4)n2)cc1 5.52%
Cc1ccc(NC(=O)c2sc(N)nc2-c2ccc([N+](=O)[O-])cc2)cc1C -0.73%
Cc1ccccc1C(=O)NC(C)C(c1cccs1)N1CCOCC1 (centres undefined) -0.28%
Cc1nn(-c2ccc(F)cc2)c2nc(N)c(C#N)c(-c3ccc(O)c(O)c3)c12 0.04%
Cc1nn(-c2ccccc2)c2nc(N)c(C#N)c(-c3ccc(O)c(O)c3)c12 39.2%
Cc1ccc(C)c2c1cc(C)c1nnc(SCC(=O)NCc3ccc4c(c3)OCO4)n12 2.14%
CCOC(=O)/C(C#N)=C/c1c(N2CCN(c3ccc(OC)cc3)CC2)nc2c(C)cccn2c1=O 7.79%
Cc1ccc(N2CC(O)Cn3c2nc2c3c(=O)n(C)c(=O)n2C)cc1 (centres undefined) 0.84%
Cc1csc(NC(=O)CSc2nnc(C)c(=O)n2N)n1 -0.18%
NNC(=O)c1[nH]c(-c2ccccc2)cc1-c1ccccc1 0.95%
O=C1c2ccccc2C(Nc2ccccc2)N1Cc1ccc2c(c1)OCO2 (centres undefined) 8.65%
O=C1c2ccccc2C(Nc2ccc3c(c2)OCO3)N1Cc1ccc2c(c1)OCO2 (centres undefined) 13.8%
C/C=C/C(=O)Nc1nnc(-c2ccccc2C)s1 0.32%
CCOc1cccc(C(=O)Nc2ccccc2C(=O)N2CCN(C)CC2)c1 -0.42%
CC(CC(=O)Nc1nccs1)c1ccccc1 (centres undefined) -0.09%
COc1cc2c(cc1OC)CN(C(=O)c1cccc(S(=O)(=O)N(C)C)c1)CC2 1.79%
O=C(c1cccc(S(=O)(=O)N2CCc3ccccc32)c1)N1CCc2ccccc2C1 7.22%
O=C(C1CC(=O)N(c2ccc(F)cc2)C1)N1CCOCC1 (centres undefined) 3.24%
Cn1c(O)c(/C=C2\C=Nc3ccccc32)sc1=Nc1ccc(C(=O)O)cc1 1.42%
C/C(=N\NC(=O)c1ccc(NS(=O)(=O)c2cccs2)cc1)c1ccncc1 3.91%
C/C(=N\NC(=O)c1ccc(NS(=O)(=O)c2cccs2)cc1)c1ccccc1 -0.3%
CC(C)=CCCC(C)CN1CCC(n2nccc2NC(=O)c2ccc3c(c2)OCO3)CC1 (centres undefined) -0.22%
N#Cc1ccccc1Cn1c(=O)n(Cc2ccc(C(=O)NCc3ccco3)cc2)c(=O)c2ccccc21 2.54%
COCCCNC(=O)c1ccc(Cn2c(=O)c3ccccc3n(Cc3cc(C)ccc3C)c2=O)cc1 1.91%
N#Cc1ccccc1Cn1c(=O)n(Cc2ccc(C(=O)NCc3ccco3)cc2)c(=O)c2sccc21 2.1%
COCCCNC(=O)c1ccc(Cn2c(=O)c3ccccc3n(Cc3ccccc3C)c2=O)cc1 1.4%
O=C(NCc1ccco1)c1ccc(Cn2c(=O)c3ccccc3n(Cc3cccc(F)c3)c2=O)cc1 4.05%
O=C(CCCn1c(=O)c2sccc2n(Cc2ccc(F)cc2)c1=O)NCc1ccco1 -0.44%
O=C(NCc1ccco1)c1ccc(Cn2c(=O)c3ccccc3n(Cc3cccc(Cl)c3)c2=O)cc1 18.6%
O=C(NCc1ccco1)c1ccc2c(=O)n(-c3ccccc3)c(=O)n(Cc3cccc(F)c3)c2c1 0.67%
CCN1CCCC1CNC(=O)Cn1ncc2c(=O)oc3ccc(C)cc3c21 (centres undefined) 2.08%
Cc1ccccc1/C=N\NC(=O)c1ccc(Cn2cccn2)o1 1.85%
O=c1nc2ccccc2c2n1CC(CN1CCN(c3ccc(F)cc3)CC1)N2 (centres undefined) -0.72%
CCCOc1ccccc1C1NC(=O)NC(C)=C1C(=O)OCCOCC (centres undefined) -0.41%
CCC(C)c1ccccc1NC(=S)Nc1cccnc1 (centres undefined) 3.94%
Cc1ccc(N2C(=O)N(C(C)C)C(C)(C)CC2(C)O)cc1 (centres undefined) 2.14%
O=C(c1cccc(Cl)c1)C1CCCN(C(=O)c2ccoc2)C1 (centres undefined) -0.58%
O=c1cc(-c2ccc(O)c(O)c2)oc2cc(O)c(C3OC(CO)C(O)C(O)C3O)c(O)c12 (centres undefined) 0.47%
O=c1cc(-c2ccc(O)cc2)oc2c(C3O[C@H](CO)[C@@H](O)[C@H](O)[C@H]3O)c(O)cc(O)c12 (some centres undefined) -1.94%
COc1ccc(OC)c(NC2c3ncccc3C(=O)N2Cc2ccco2)c1 (centres undefined) 6.51%
O=C1c2cccnc2C(Nc2cccc(F)c2)N1Cc1ccco1 (centres undefined) 12%
O=C1c2cccnc2C(Nc2ccccc2Br)N1Cc1ccco1 (centres undefined) 4.55%
COc1cc(NC2c3ncccc3C(=O)N2Cc2ccco2)cc(OC)c1 (centres undefined) 9.47%
